# IL-1B inflam inh: blocks inflammasome-driven IL-1 beta release | THP-1 LPS/ATP IL-1B secretion, AlphaLISA, 16 h; stronger effect = lower value | activity change, % at 57.5 µM | hit rate 4.7% among 360,000 | AID 743279; in the data active means activity change below about -50%; inconclusive means mostly about -30% to -49%
#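 THP-1 cells pretreated 1 hr with compounds (up to 57.5 uM final), then stimulated with LPS (250 ng/mL final) plus ATP (1.25 mM final); secreted IL-1B measured by AlphaLISA after 16 hr, decreased signal indicating inhibition.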
# TDP1 cell CPT: DT40-hTDP1 cell growth loss with CPT | chicken DT40 Tdp1-/-;hTDP1 cells + 20 nM CPT, ATP luminescence, 48 h | AID 686979 | Potency, µM (highest dose often 46.2 µM), most hits filed as inhibitors | hit rate 12% among 420,000; further: nearly all actives have a fitted effect of over 55% in size
#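 Chicken DT40 Tdp1-/- cells stably complemented with human TDP1 were seeded at 400 cells/well in medium containing 20 nM camptothecin, exposed to pin-transferred compounds, and grown at 37 °C for at least 48 hr. Viability was read as ATP luminescence.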
# SW480 rerep: DNA re-replication induction in SW480 cells. SW480 DNA re-replication, Hoechst DNA content imaging, 48 h. AID 624297. hit rate 1.8% among 340,000. Potency, µM (highest dose often 46.1 µM), usual class: activators; further: nearly all actives have a fitted effect of over 55% in size
#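 Treated cells incubate 48 hr (37 C, 5% CO2), are stained 40 min with Hoechst, and nuclear fluorescence is enumerated; a rise in nuclei with high DNA signal marks re-replication.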
# Chronic BCR inh: blocks chronic active B-cell receptor signaling | ABC-DLBCL IkBa-CBG/CBR reporter, luminescence ratio, 4 h | AID 493014 | hit rate 0.05% among 340,000 | Potency, µM (highest dose often 46.1 µM), usual class: inhibitors; active means well fitted inhibition curve with a large enough effect in the signal ratio, with a control signal flat, not every such curve was filed as active; inconclusive means small, poorly fitted or top-dose-only effect, or effect the other way, or a change in a side signal; the % refers to the signal ratio
#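 Concentration-response series (up to 46 uM) were applied to TMD8 dual-reporter cells for 4 h at 37C with doxycycline. Green/red ratio, after filter-overlap correction, defined %Activity; red signal alone was normalised to basal cells and zero luminescence.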
# TDP1 cell noCPT: qHTS for Inhibitors of human tyrosyl-DNA phosphodiesterase 1 (TDP1): qHTS in cells in absence of CPT; DT40 Tdp1-/- hTDP1 cells, no CPT, ATP luminescence, 48 h; Potency, µM (top dose mostly 46.2 µM), actives largely listed as inhibitors; hit rate 15% among 420,000; AID 686978, 2013; further: nearly all actives have a fitted effect of over 55% in size
#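 Seeded 400 DT40-hTDP1 cells/well (vehicle DMSO, no 20 nM CPT); pinned compounds; ≥48 hr at 37 °C; CellTiter-Glo luminescence as viability measure.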
# MCF10A rerep: DNA re-replication induction in MCF 10a cells | MCF 10A DNA re-replication, Hoechst nuclear intensity, 48 h | Potency, µM (top dose mostly 46.1 µM), actives largely listed as activators | hit rate 2.9% among 350,000 | AID 624296; further: nearly all actives have a fitted effect of over 50% in size
# Numbers stand for hits; – = inactive; ? = inconclusive; · = no result given; [ ] = another dose, or the depositor's remark. In the library only some 19% were active in any assay of this set; here they are far more common. Unless noted, the call rests on the fitted dose curve; in most records, active means well fitted curve in the direction sought with a large enough effect; inconclusive means small, poorly fitted or top-dose-only effect, or another doubt; inactive means no such curve, though single readings can be large; an effect the other way counts as inactive or inconclusive.
SMILES,IL-1B inflam inh,TDP1 cell CPT,SW480 rerep,Chronic BCR inh,TDP1 cell noCPT,MCF10A rerep
CCCn1c(N)c(C(=O)CN(C)CC(=O)Nc2cc(C)ccc2C)c(=O)[nH]c1=O,–,13µM,–,–,13µM,–
COc1ccccc1C(=O)Nc1ccc2c(c1)CN(C(=O)CSC)CC2,–,?,?,–,?,12µM
O=C(c1ccc2c(c1)N(Cc1ccccc1F)C(=O)c1ccccc1S2(=O)=O)N1CCCCC1,·,?,·,·,16.4µM,·
Cc1cc(NC(=O)c2cc(-c3ccc(F)cc3)on2)nn1Cc1ccc(Cl)cc1,·,?,·,·,–,·
CNC(=O)CSc1nc2cc(S(=O)(=O)Nc3ccc(OC)cc3)ccc2o1,–,–,–,·,–,–
Cc1ccc(Cl)cc1-n1ncc2c(Nc3ccc4c(c3)OCCO4)ncnc21,·,26µM,·,?,?,·
Clc1ccc(-c2nnc(-c3ccc4ccccc4c3)o2)cc1,–,–,–,·,–,–
Cc1ccc(C)c(OCC(O)CNC2CCCC2)c1 (configuration not stated),–,–,–,–,?,–
Cc1oc(=O)oc1CN1CCN(c2cc3c(cc2F)c(=O)c(C(=O)O)c2n3C(C)S2)CC1 (configuration not stated),·,–,–,·,–,–
O=C(c1ccccc1Br)N1CCN(c2ccc([N+](=O)[O-])c(N3CCOCC3)c2)CC1,–,–,–,–,–,–
COc1ccc(-c2nc(NC(=O)Cn3cnnn3)sc2C)cc1,–,–,–,–,–,2.06µM
N=C(c1cccc([N+](=O)[O-])c1)N1CCCCCC1,–,–,–,–,–,–
Cc1csc(NC(=O)CSc2nnc(NC(=O)NC(C)(C)C)s2)n1,–,?,–,–,?,–
CCOC(=O)C1CCCN(C(=O)c2ccc(C)c(NC(=O)c3nsc4ccccc34)c2)C1 (configuration not stated),·,?,·,·,18µM,·
CCCCCOc1ccc(Cn2c(=O)oc3ccccc32)cc1,·,–,·,·,–,·
CC(C)C(=O)Nc1cccc(COc2ccc(CN(CCc3ccccc3)C(=O)OC(C)(C)C)cc2)c1,–,26µM,?,·,13µM,?
O=C(c1ccncc1)N1CCC2(CCCN(Cc3ccncc3)C2)CC1,·,–,·,·,–,·
CCOc1ccccc1CNC(=O)c1cc(-c2ccc(OC)cc2)nc2ccc(C(C)C)cc12,·,16.4µM,·,–,16.4µM,·
COc1cc(C(=O)NC2CCN(C)CC2)ccc1Nc1ncc2c(n1)N(C1CCCC1)CCC(=O)N2C(C)C,–,?,–[9.22 µM],·,16.4µM,?
CCc1ccc2c(CN3CCN(S(=O)(=O)c4ccccc4F)CC3)cc(=O)oc2c1,–,–,–,–,23µM,–
N#Cc1c(-c2ccc(Cl)cc2)ccn2nc(C3CCCCC3)nc12,–,?,–,?,–,?
COC(=O)CSc1nnc2n(-c3ccc(OC)cc3)c(=O)c3c4c(sc3n12)CCCCC4,–,–,–,–,–,–
COc1cc(CN2CCN(S(=O)(=O)c3ccccc3)CC2)cc(OC)c1O,·,–,·,·,–,·
COc1cc(C=O)c(Br)cc1OCC(=O)NCCc1ccccc1,–,?,–,–,18µM,–
C=CCN1C(=O)/C(=C2/Sc3ccc(OC)cc3N2C)SC1=Nc1cccc(O)c1,–,–,?,–,?,5.8µM
SMILES,IL-1B inflam inh,TDP1 cell CPT,SW480 rerep,Chronic BCR inh,TDP1 cell noCPT,MCF10A rerep
COc1ccc(OC)c(Nc2nc(-c3ccncc3)nc3ccccc23)c1,–,18.4µM,?,–,7.31µM,?
Cc1cc(/C=N/NC(N)=S)c(C)n1-c1ccc(Cl)c(Cl)c1,–,2.59µM,18.4µM,?,3.66µM,25.9µM
CCOC(=O)COc1ccccc1/C=N/O,–,–,–,–,–,–
O=C(Cn1c2ncccc2c(=O)n1-c1ccccc1)Nc1ccc(F)c(F)c1,·,–,·,·,–,·
Cc1c(Cl)cccc1N=Cc1ccc([N+](=O)[O-])s1,-102,?,?,?,?,?
COc1cc(OC)c2cc(C(=O)N[C@@H](Cc3ccccc3)C(=O)O)n(C)c2c1,–,–,–,–,–,–
CCOc1ccc(C(=O)NCC(=O)N2CCN(Cc3ccccc3)CC2)cc1,–,–,–,–,–,?
CC(=O)N[C@H]1[C@H](O[C@@H]2c3ccc(c(Cl)c3)Oc3cc4cc(c3O[C@@H]3O[C@H](CO)[C@@H](O)[C@H](O)C3C)Oc3ccc(cc3Cl)C[C@H]3NC(=O)[C@@H](N)c5ccc(O)c(c5)Oc5cc(O)cc(c5)[C@H](NC3=O)C(=O)N[C@H]4C(=O)N[C@H]3C(=O)N[C@@H]2C(=O)N[C@@H](C(=O)O)c2cc(O)cc(O[C@H]4O[C@H](CO)[C@@H](O)C(O)[C@@H]4O)c2-c2cc3ccc2O)O[C@H](CO)[C@@H](O)[C@@H]1O (some centres not stated),·,·,–,·,·,–
COC(=O)CC(=O)Cc1nc(N)nc(Nc2ccc(C)c(C)c2)n1,–,–,–,–,–,–
Cc1ccc(Nc2ccc(NCc3ccccc3)nn2)cc1C,?,–,–,–,?,–
Cc1cc(C)cc(NC(=O)[C@@H](NC(=O)c2ccco2)C(C)C)c1,–,–,–,–,–,–
COc1ccc(S(=O)(=O)Cc2ccc(C(=O)N3CCN(c4ccccc4)CC3)o2)cc1,–,–,–,–,–,–
O=C(Nc1ccc(C(=O)N2CCOCC2)cc1)c1cc(-c2cccnc2)nc2ccc(Br)cc12,-53,2.3µM,?,–,2.3µM,–
CC1C(=O)NN=C1C(=O)N/N=C/c1ccco1 (configuration not stated),–,?,–,?,?,–
Cc1cc(C2=NNC(=NC3CC3)SC2)c(C)n1-c1ccccc1F,–,16µM,?,–,21µM,18µM
COc1ccc2nc(NC(=O)c3nc(S(=O)(=O)Cc4ccccc4)ncc3Cl)sc2c1,·,1µM,·,·,1.3µM,·
COc1cccc(-n2c(SCC(=O)Nc3cc(C)on3)nc3c([nH]c4ccccc43)c2=O)c1,–,?,–,–,?,–
O=C(CCN1CCOCC1)c1ccc(N2CCCCC2)cc1,-73,1.6µM,–,?,4.1µM,?
COc1ccccc1NC(=O)CN1CC(=O)Nc2ccccc21,–,–,–,–,–,–
CSc1c(CC(=O)Nc2ccccc2)n(C)c2ccccc12,–,15µM,–,–,?,–

# Source: PubChem
